High-throughput results (PubChem BioAssay)
CRFR2-BP antag – CRF-BP/CRF-R2 complex antagonism. HEK293 CRF-R2/CRF-BP, CRF-induced calcium fluorescence. inhibition, % at 11.8 µM. actives 0.59% (n = 350,000);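 active = inhibition of the ligand-induced calcium signal above about 50% at the single tested concentration, limit read from the data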
TLR9-MyD88 block – inhibitors of human TLR9-MyD88 binding | inhibition, % at 4.98 µM | AID 504734 | actives 0.21% (n = 340,000) | CHO BLA complementation TLR9-MyD88, CCF4 FRET ratio | Q9NR96+Q99836;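 active = inhibition above the mean over all tested compounds plus 3 SD, cut at about 21% in these data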;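 also: 0% = DMSO only wells and 100% = clavulanate BLA inhibitor control wells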
m5-HT2A agonist – agonists of mouse serotonin 5-HT2A receptor (HTR2A). P35363. AID 624169. CHO-K1 mHTR2A beta-arrestin complementation, luminescence; percent of 30 µM serotonin response. activation, % at 7.6 µM. actives 0.66% (n = 360,000);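 active = activation above a run cutoff, the mean activation of all tested compounds plus 3 SD, cut at about 14% in these data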;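 also: 0% = plate median of compound wells and 100% = 30 µM serotonin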
TLR4 MyD88 comp – blocks binding of human TLR4 to MyD88. O00206+Q99836. HeLa CL3-4 TLR4/MyD88 BLA complementation, FRET ratio. inhibition, % at 8.4 µM. actives 0.18% (n = 200,000). AID 861; in the data active = inhibition above about 25%;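 also: 0% = vehicle and 100% = reference inhibitor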
Target sequence (O00206 whole entry, looked up): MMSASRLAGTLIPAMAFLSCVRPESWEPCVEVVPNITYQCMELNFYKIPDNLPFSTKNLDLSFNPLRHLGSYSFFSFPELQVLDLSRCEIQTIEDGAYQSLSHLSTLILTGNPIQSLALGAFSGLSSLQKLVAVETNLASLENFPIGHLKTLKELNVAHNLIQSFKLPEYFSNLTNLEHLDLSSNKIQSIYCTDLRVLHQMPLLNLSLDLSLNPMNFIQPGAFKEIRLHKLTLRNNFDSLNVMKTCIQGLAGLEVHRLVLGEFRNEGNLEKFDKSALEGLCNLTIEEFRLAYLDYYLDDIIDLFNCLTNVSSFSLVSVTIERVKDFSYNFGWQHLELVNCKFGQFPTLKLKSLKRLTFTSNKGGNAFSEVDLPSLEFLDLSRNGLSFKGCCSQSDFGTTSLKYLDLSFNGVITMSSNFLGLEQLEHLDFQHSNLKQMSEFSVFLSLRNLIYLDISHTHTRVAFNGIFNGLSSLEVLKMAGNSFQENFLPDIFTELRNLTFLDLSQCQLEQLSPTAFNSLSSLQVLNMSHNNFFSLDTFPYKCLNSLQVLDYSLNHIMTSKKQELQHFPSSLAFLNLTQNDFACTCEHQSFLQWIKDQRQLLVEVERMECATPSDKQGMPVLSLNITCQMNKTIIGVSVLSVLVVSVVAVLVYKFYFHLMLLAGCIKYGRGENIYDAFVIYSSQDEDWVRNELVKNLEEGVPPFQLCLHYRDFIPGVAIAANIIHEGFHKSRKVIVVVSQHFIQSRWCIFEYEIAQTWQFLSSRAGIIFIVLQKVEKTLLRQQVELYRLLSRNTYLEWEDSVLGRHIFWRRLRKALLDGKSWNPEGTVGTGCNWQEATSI
Target sequence (Q99836 whole entry, looked up): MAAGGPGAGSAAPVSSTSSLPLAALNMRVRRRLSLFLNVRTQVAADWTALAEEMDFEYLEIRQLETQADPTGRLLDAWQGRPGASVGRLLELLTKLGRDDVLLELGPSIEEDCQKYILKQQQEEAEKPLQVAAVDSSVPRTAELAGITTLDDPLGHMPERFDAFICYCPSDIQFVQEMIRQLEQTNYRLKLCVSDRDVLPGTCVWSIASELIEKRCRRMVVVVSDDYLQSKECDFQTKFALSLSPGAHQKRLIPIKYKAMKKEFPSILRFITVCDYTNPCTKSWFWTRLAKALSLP
ABHD5-PLIN5 inh – ABHD5-PLIN5 protein interaction inhibition; AID 602281; inhibition, % at 4 µM; Split G. princeps luciferase complementation, luminescence, 4 h; actives 0.78% (n = 360,000);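 active = inhibition above the mean inhibition across every tested compound plus 3 SD, cut at about 22% in these data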;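 also: 0% = DMSO only wells and the 100% control is not disclosed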
NOD2 RIPK2 PPI – NOD2-RIPK2 protein interaction inhibition; O43353; CHO BLA complementation NOD2-RIPK2, CCF4 ratio; inhibition, % at 4.98 µM; actives 0.38% (n = 360,000); AID 624267; in the data active = inhibition above about 21%;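 also: 0% = vehicle only and 100% = reference blocker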
OPRM1 ag – OPRM1 agonism in mouse HTR2A counterscreen; shares compounds with m5-HT2A agonist; actives 5.3% (n = 2,300); AID 624380; U2OS OPRM1 beta-arrestin PathHunter, luminescence; DMSO 0%, DAMGO 9.3 µM 100%; activation, % at 9.3 µM;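 active = mean activation above the mean of DMSO-only wells plus 3 SD, cut at about 0.5% in these data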
m5-HT2A ag conf – mouse HTR2A agonism confirmed. activation, % at 7.6 µM. actives 19% (n = 2,300). AID 624381. shares compounds with m5-HT2A agonist. CHO-K1 PathHunter beta-arrestin recruitment, luminescence; DMSO 0%, 30 µM serotonin 100%;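 active = mean activation across triplicates above the hit threshold derived in the original primary screen, cut at about 15% in these data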
Starred values were filed as active, the others as inactive. Only some compounds are listed: those with a hit (about 2.4% of all), similar ones and a draw of the others.

Screening O=C(NCc1ccccc1)C(c1ccccc1)N(C(=O)c1csnn1)C1CC1 (stereo not given) returned CRFR2-BP antag -2.6, TLR9-MyD88 block -1.0, m5-HT2A agonist 2.7, TLR4 MyD88 comp -4.6, ABHD5-PLIN5 inh 1.9 and NOD2 RIPK2 PPI -0.9.
For CCCC(=O)N1CCC1(C)C(=O)Nc1scc(C)c1C#N (stereo not given) the results were m5-HT2A agonist -0.2, ABHD5-PLIN5 inh -12.4 and NOD2 RIPK2 PPI -1.0.
For CCc1c(C)nn(C(=O)/C(C#N)=C\N(C)C)c1C the results were CRFR2-BP antag -3.1, TLR9-MyD88 block -14.0, m5-HT2A agonist 42.4*, TLR4 MyD88 comp -15.7, ABHD5-PLIN5 inh -0.9, NOD2 RIPK2 PPI -9.5, OPRM1 ag -0.1 and m5-HT2A ag conf 1.8.
`N#C/C(=C\c1ccc(-c2nc3ccccc3s2)o1)C(N)=O` gave CRFR2-BP antag -4.6, TLR9-MyD88 block -6.8, m5-HT2A agonist -1.9, ABHD5-PLIN5 inh 2.4 and NOD2 RIPK2 PPI -6.9.
O=C(Cc1ccc(NC(=O)C2CCCN(C(=O)C3CC3)C2)cc1)Nc1cccc(C(=O)N2CCCC2)c1 (stereo not given) was read as CRFR2-BP antag 4.2, TLR9-MyD88 block 6.2, m5-HT2A agonist 15.3*, ABHD5-PLIN5 inh 0.7, NOD2 RIPK2 PPI -10.5, OPRM1 ag -0.8 and m5-HT2A ag conf -3.8.
For CCC(CC)C(C(=O)NCc1ccccc1)N1CCN(C(=O)C2CCCO2)CC1 (stereo not given) the results were m5-HT2A agonist -2.4, ABHD5-PLIN5 inh -6.0 and NOD2 RIPK2 PPI -6.4.
`C=CCN1C(=O)C(O)(CC(=O)c2ccc(N)cc2)c2ccccc21` (stereo not given) gave CRFR2-BP antag -18.8, TLR9-MyD88 block 8.2, m5-HT2A agonist 23.0*, TLR4 MyD88 comp -15.1, ABHD5-PLIN5 inh -0.2, NOD2 RIPK2 PPI 1.0, OPRM1 ag -0.7 and m5-HT2A ag conf -4.3.
`NC(Cc1ccccc1)c1csc(NC(=O)c2cccc(OC(F)(F)F)c2)n1` (stereo not given) gave m5-HT2A agonist -5.3, ABHD5-PLIN5 inh -15.0 and NOD2 RIPK2 PPI 4.2.
`Cc1ccc(C(C(=O)NCc2ccccc2)N(C(=O)c2csnn2)C2CC2)cc1` (stereo not given) gave CRFR2-BP antag -12.4, TLR9-MyD88 block -1.3, m5-HT2A agonist 18.9*, ABHD5-PLIN5 inh 1.4, NOD2 RIPK2 PPI 5.9, OPRM1 ag -0.8 and m5-HT2A ag conf -3.1.
Screening COc1ccc(OC)c(S(=O)(=O)N(C)CC(=O)N2CCCCC2)c1 returned CRFR2-BP antag -2.2, TLR9-MyD88 block 8.1, m5-HT2A agonist 15.7*, ABHD5-PLIN5 inh -10.0, NOD2 RIPK2 PPI -2.0, OPRM1 ag -0.6 and m5-HT2A ag conf -2.0.
Screening CCN1CCN(Cc2nnc(-c3ccc(C)cc3)o2)CC1 returned CRFR2-BP antag -13.9, TLR9-MyD88 block -11.0, m5-HT2A agonist 17.5*, ABHD5-PLIN5 inh 7.0, NOD2 RIPK2 PPI 1.9, OPRM1 ag -0.5 and m5-HT2A ag conf -4.1.
`CC12CCC3C(CCC4CC(O)CCC43C)C1CC(=O)C2` (stereo not given) gave m5-HT2A agonist 2.7, ABHD5-PLIN5 inh 4.6 and NOD2 RIPK2 PPI -0.8.
For COc1ccc(CNC(=O)c2ccc(C(C)C)cc2)cc1 the results were CRFR2-BP antag 13.7, TLR9-MyD88 block 3.3, m5-HT2A agonist 15.4*, TLR4 MyD88 comp -6.5, ABHD5-PLIN5 inh 2.3, NOD2 RIPK2 PPI 2.9, OPRM1 ag 0.4 and m5-HT2A ag conf 2.6.
For CN(C)c1ccc(C(=O)c2ccccc2C(=O)O)cc1[N+](=O)[O-] the results were CRFR2-BP antag 4.7, TLR9-MyD88 block -0.9, m5-HT2A agonist 8.0, TLR4 MyD88 comp -4.5, ABHD5-PLIN5 inh 8.4 and NOD2 RIPK2 PPI 6.7.
Cc1cc(F)ccc1NCc1ccccc1[N+](=O)[O-] was read as CRFR2-BP antag 41.4, m5-HT2A agonist -4.5, TLR4 MyD88 comp -3.4, ABHD5-PLIN5 inh -1.4 and NOD2 RIPK2 PPI -8.6.
`Cn1c(=O)n(C)c2cc(CNC(=O)[C@H]3O[C@@H](n4ccc(=O)[nH]c4=O)[C@H](O)[C@@H]3O)ccc21` gave m5-HT2A agonist 9.5, ABHD5-PLIN5 inh 8.4 and NOD2 RIPK2 PPI -15.5.
CCn1c(C2CC(=O)N(Cc3ccccc3)C2)nc2ccccc21 (stereo not given) was read as CRFR2-BP antag 6.5, TLR9-MyD88 block -4.9, m5-HT2A agonist 40.5*, TLR4 MyD88 comp 11.8, ABHD5-PLIN5 inh -1.6, NOD2 RIPK2 PPI -12.1, OPRM1 ag -0.2 and m5-HT2A ag conf -3.8.
Screening CCc1nnc(NC(=O)c2cc(S(=O)(=O)N3CCOCC3)ccc2N2CCCCC2)s1 returned CRFR2-BP antag 1.1, TLR9-MyD88 block -3.6, m5-HT2A agonist 4.0, TLR4 MyD88 comp -7.4, ABHD5-PLIN5 inh 2.0 and NOD2 RIPK2 PPI 4.8.
Screening COc1cc(/C=C2\CCc3ccccc3C2=O)cc(OC)c1OC returned CRFR2-BP antag 7.9, TLR9-MyD88 block -3.0, m5-HT2A agonist 19.1*, TLR4 MyD88 comp -2.8, ABHD5-PLIN5 inh 8.5, NOD2 RIPK2 PPI -1.1, OPRM1 ag -0.6 and m5-HT2A ag conf -3.1.
Screening COC(=O)C1=CN(c2ccc(C(C)(C)C)cc2)C(N)=C(C#N)C1c1cccc([N+](=O)[O-])c1 (stereo not given) returned m5-HT2A agonist -1.0, ABHD5-PLIN5 inh -7.5 and NOD2 RIPK2 PPI 6.2.
Screening COc1ccc(C(CNC(=O)c2ccccc2C)N2CCCC2)cc1 (stereo not given) returned CRFR2-BP antag -1.6, TLR9-MyD88 block -2.8, m5-HT2A agonist 30.7*, TLR4 MyD88 comp 9.6, ABHD5-PLIN5 inh -3.9, NOD2 RIPK2 PPI -11.5, OPRM1 ag -0.6 and m5-HT2A ag conf -0.9.
For COc1cc(OC)cc(-c2c(-c3ccc(F)cc3)c3cc(-c4ccc5[nH]ccc5c4)ccc3n2C)c1 the results were CRFR2-BP antag -12.8, TLR9-MyD88 block -2.3, m5-HT2A agonist 14.7*, ABHD5-PLIN5 inh -5.9, NOD2 RIPK2 PPI -2.1, OPRM1 ag -0.6 and m5-HT2A ag conf -3.8.
Screening COc1cccc(OCC(O)CN2CCN(c3ncccn3)CC2)c1 (stereo not given) returned CRFR2-BP antag -12.5, TLR9-MyD88 block -2.7, m5-HT2A agonist 4.8, TLR4 MyD88 comp -19.6, ABHD5-PLIN5 inh 2.5 and NOD2 RIPK2 PPI 1.1.
Screening CC(C)c1cc(C(C)C)n2nc(N)nc2n1 returned CRFR2-BP antag 24.4, TLR9-MyD88 block 0.1, m5-HT2A agonist 4.8, ABHD5-PLIN5 inh 4.7 and NOD2 RIPK2 PPI 2.0.
`Cc1ccc(O)c(NC(=S)NC(=O)/C=C/c2ccco2)c1` gave CRFR2-BP antag -13.8, TLR9-MyD88 block 2.5, m5-HT2A agonist -4.2, TLR4 MyD88 comp 10.9, ABHD5-PLIN5 inh -2.1 and NOD2 RIPK2 PPI -3.4.
